Only some compounds are listed: those with a hit (about 2.1% of all), similar ones and a draw of the others.
Abeta yeast res: restores growth of yeast expressing A-beta42 peptide; yeast expressing A-beta42, growth rescue, OD600, 48 h; response scale: 0% DMSO, 100% iron-clioquinol control; Potency, µM (titrated, usually from 46.1 µM), most hits filed as activators; 410,000 compounds, 0.063% hits; AID 1347071; also: nearly all actives have a fitted effect of over 55% in size
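Yeast growth medium received pinned compounds, then yeast cells expressing toxic A-beta were added; plates incubated at 30 C for 48 hr. Growth read as absorbance at 600 nm, normalized to DMSO and equimolar FeCl3 plus clioquinol controls.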
aSyn yeast inh: alpha-synuclein toxicity inhibition in yeast. 370,000 compounds, 0.14% hits. Potency, µM (titrated, usually from 46.1 µM), without a hit: top-dose growth rescue (activation), most hits filed as activators. Yeast expressing alpha-synuclein, growth rescue, BacTiter-Glo, 24 h; also: % of control where 0% means no effect; nearly all actives have a fitted effect of over 65% in size
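Readout is rescue of growth in alpha-synuclein-expressing yeast, so inhibitors of toxicity appear as activators. Growth after 24 hr at 30 deg C in galactose medium is quantified by luminescence.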
FUS yeast rescue: suppressors of FUS proteinopathy in yeast | S. cerevisiae FUS-expressing, growth rescue, OD600, 24 h | Potency, µM (top dose mostly 76.6 µM), actives largely listed as activators | 390,000 compounds, 0.24% hits | AID 1347120;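 also: plate controls were DMSO vehicle for no effect and reference control for full effect; nearly all actives have a fitted effect of over 55% in size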
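FUS-expressing yeast, raffinose-pregrown, induced in 2% galactose minimal medium at OD 0.005; compounds in a dilution series, 24hr at 30C. Growth restoration read as absorbance at 600 nm. CP55940 positive control, DMSO negative.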
TDP-43 yeast inh: TDP-43 toxicity inhibition in yeast | TDP-43 expressing yeast growth rescue, BacTiter-Glo, 24 h | Potency, µM (top dose mostly 46.1 µM), for inactives: at the top dose growth rescue (activation), actives largely listed as activators | 410,000 compounds, 1.8% hits; also: % of control where 0% means no effect; nearly all actives have a fitted effect of over 50% in size
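Cell-based yeast growth screen: TDP-43 expression induced in galactose, inoculum OD600=0.02 after raffinose pregrowth to mid-log. Read-out BacTiter-Glo luminescence at 24 hr, 30 deg C; inhibition of toxicity seen as signal increase.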
* marks the source's active call; other numbers are inactive results; i = inactive; u = inconclusive; x = not tested or not shown; [ ] = dose if it differs, or a comment. Calls follow the shape of the dose curve; as a rule, active = well fitted curve in the direction sought with a large enough effect; inconclusive = small, poorly fitted or top-dose-only effect, or another doubt; inactive = no such curve, though single readings can be large; an effect the other way counts as inactive or inconclusive. Potency is read from the fitted curve at half-maximal effect.

SMILES	Abeta yeast res	aSyn yeast inh	FUS yeast rescue	TDP-43 yeast inh
Cc1ccc2onc(CC(=O)N3CCN(c4ccccc4)CC3)c2c1	i	x	i	u
CCOC(=O)/C=C/C(=O)OCC(=O)Nc1ccc(OC)c(Cl)c1	i	2.6%	i	35.5µM*
COc1cc(O)c(C(CC(=O)N2CCN(c3ccccc3)CC2)c2ccc(N(C)C)cc2)c(OC)c1 (stereo unspecified)	i	-0.6%	i	-1.6%
Cc1nn(C)cc1C=NCCOCc1ccccc1	i	2.6%	i	1.1%
CCOc1cc2c(c3c1C(c1ccccc1)N(S(=O)(=O)c1ccc(C)cc1)C3)C(=O)C=CC2=O (stereo unspecified)	i	-2.9%	i	12.6µM*
C/C(Cc1ccccc1)=N\NC(=O)CNC(=O)c1cccc(F)c1	i	4.7%	i	11.7%
COc1ccc(-c2coc3c(C(=O)NCC4CCOCC4)cccc23)c(C)c1	i	-25.8%	u	u
COc1cccc(C(=O)NCCc2sc(-c3cccc(C)c3)nc2C)c1	i	-8.2%	u	25.1µM*
COc1ccccc1NC(=O)CSc1nnc(-c2ccoc2C)o1	i	3.7%	i	u
COC(=O)c1sccc1-c1ccc(C(=O)Nc2ccccc2)o1	i	9.9%	i	12.6µM*
Cc1cccc(-c2nnc(SCC3CNC(=O)O3)n2-c2ccc(Cl)cc2)c1 (stereo unspecified)	i	11.8%	i	19.2%
CCc1nc(SCc2ccc(Br)cc2)n[nH]1	i	12.1%	i	u
CCCN(CC(=O)Nc1ccccc1OC)C(=O)c1ccc(COc2ccccc2)o1	i	0.9%	u	11.2µM*
COCCNC(=S)NN=C1CCCCC1	i	-0.4%	i	-18.4%
Cc1cccc(CN2C(=O)c3ccccc3Sc3ccc(C(=O)NCc4ccco4)cc32)c1	i	x	i	24.6%
Cc1ccc(/C=C/C(=O)O)cc1S(=O)(=O)N1CCc2ccccc21	i	9.6%	i	7.94µM*
O=C1C=C(c2ccc(CO)cc2)C[C@@H](c2ccc3c(c2)OCO3)C1	i	-0.7%	i	12.6µM*
Cc1ccc(C(=O)c2ccc(O)cc2)cc1C	i	-0.5%	i	17.8µM*
Cc1nc(-c2ccc(F)cc2)sc1CCNC(=O)c1ccccc1C(F)(F)F	i	x	i	12.6µM*
O=C1C=C(c2ccccc2)C[C@@H](c2ccc3c(c2)OCO3)C1	i	1.2%	i	20µM*
CN1CCC2(CC1)N=C(c1ccc(F)cc1)C(=S)N2C(=O)c1ccc(C(C)(C)C)cc1	i	13.9%	i	20µM*
Cc1cc(C)c2sc(N3CCN(C(=O)C4CC4)CC3)nc2c1	i	x	i	12.6µM*
O=C(c1ccco1)N1CCN(c2nc3c(Cl)cccc3s2)CC1	i	x	i	u
COc1cc(F)c(C2=CC(=O)C[C@H](c3ccc4c(c3)OCO4)C2)cc1F	i	-1.9%	i	12.6µM*
CC1CCCCC12NC(=O)N(CC(=O)Nc1ccc(OC(F)F)cc1)C2=O (stereo unspecified)	i	-3.7%	x	4.5%
SMILES	Abeta yeast res	aSyn yeast inh	FUS yeast rescue	TDP-43 yeast inh
CCC(NC(=O)CCc1c(C)c2cc3c(C)c(C)oc3cc2oc1=O)C(=O)N[C@@H](Cc1ccccc1)C(=O)O (stereo partly specified)	i	4.9%	28.2µM*	-0.3%
CCCc1ccc(NC(=O)C2CCCN(c3cnccn3)C2)cc1 (stereo unspecified)	i	u	i	31.6µM*
O=C(CCN1CCCCC1)c1cccc(Cl)c1	i	1.8%	x	-23.4%
Cc1nn(-c2ccccc2)c(C)c1NC(=O)COC(=O)Cc1cccc(C(F)(F)F)c1	i	1.0%	i	11.7%
CCCOC(=O)c1cccc(Nc2nc(-c3cccnc3)nc3ccccc23)c1	i	10.1%	i	22.4µM*
Cc1ccc2nc(NC(=O)CSc3nccn3Cc3ccc(F)cc3)sc2c1	u	u	i	22.4µM*
COC(=O)c1sc(-c2ccc(C(C)(C)C)cc2)cc1NC(=O)CSCC(=O)O	i	-22.3%	28.2µM*	15.0%
CC(CC(=O)Nc1ccc2c(c1)c(=O)n(C)n2-c1cccs1)c1ccccc1 (stereo unspecified)	i	-3.1%	i	13.3%
CCOc1ccc(-n2c(SCC(=O)c3ccccc3Cl)nnc2-c2ccncc2)cc1	x	x	17.8µM*	x
CN1CCN(C(=O)c2cc3ccccc3cc2O)CC1	i	-12.7%	x	17.6%
Cc1c(Cl)cccc1N1C(=O)CC(Sc2ccccc2N)C1=O (stereo unspecified)	i	0.1%	i	12.4%
COc1cccc(C(=O)Nc2ccc(NC(=O)Cc3ccccc3)cc2)c1	i	1.2%	i	-17.2%
N/C(=N\OC(=O)CC1CCCCC1)c1cccc(Br)c1	i	-34.2%	i	3.16µM*
CCOc1ccc(CN(C)C(=O)CCN2C(=O)c3ccccc3C2=O)cc1OC	i	5.5%	i	2.6%
COc1cc(OC)c(/C=N/NC(N)=S)cc1Br	i	-1.5%	x	-12.2%
Cc1ccc2cc(C(c3nnnn3C3CCCC3)N(Cc3cccnc3)Cc3ccco3)c(=O)[nH]c2c1 (stereo unspecified)	i	8.1%	i	-23.3%
O=[N+]([O-])c1ccc(-c2ccc(/C=N/Nc3nc(N4CCCCC4)nc(N4CCCCC4)n3)o2)cc1	i	-7.6%	i	14.1µM*
OCCN1CCN(c2ncnc3c2c(-c2ccccc2)cn3-c2ccc(Br)cc2)CC1	i	-15.4%	i	-4.8%[9.22 µM]
CCCCOc1ccc(C(=O)NCCS(=O)(=O)N2CCN(c3ccccc3OC)CC2)cc1	u	x	u	12.6µM*
CCOc1cc(-c2cc(-c3ccc(N)cc3)nc(N)c2C#N)ccc1O	i	-24.3%	i	15.8µM*
CC(C)(C)c1nnc(N/N=C/c2ccccc2)n(N)c1=O	i	-1.2%	x	0.0%
CC(=O)c1cn(CC(=O)NCc2ccco2)c2ccccc12	i	3.0%	i	-3.4%
Cc1cccc(-c2nc(CCNC(=O)c3ccc(Br)o3)cs2)c1	i	x	i	15.8µM*
COc1ccc(S(=O)(=O)NCCSCc2ccccc2C)cc1Br	i	u	i	15.8µM*
CN(C(=O)CSc1nnc(-c2ccco2)n1N)C1CCCCC1	i	-0.9%	i	-16.4%[9.22 µM]
SMILES	Abeta yeast res	aSyn yeast inh	FUS yeast rescue	TDP-43 yeast inh
N/C(=N\OC(=O)CC1CCCCC1)c1ccc(Br)cc1	i	-18.6%	x	7.94µM*
CCOC(=O)c1cnc2ccc(OCC)cc2c1Nc1ccc(OCc2ccccc2Cl)cc1	i	x	i	-4.1%
Nc1nccc(/C=C/c2c(Cl)cccc2Cl)n1	i	16.2%	i	u
Cn1ncc(SCc2ccccc2)c(Cl)c1=O	i	11.2%	i	20µM*
COc1cccc(C(=O)Nc2c(C(=O)NC(C)(C)C)oc3ccccc23)c1	i	x	i	17.8µM*
COc1cc2c(oc(=O)c3cc(C)cc(OC)c32)c2c(C3OC(C)C(O)C(C)(O)C3O)ccc(O)c12 (stereo unspecified)	i	6.31µM*	x	u
CCOC(=O)c1cc(-c2ccccc2)sc1NC(=O)c1ccc(OC)c(OC)c1	i	1.6%	i	-92.3%
